Consider 17 molecules from ChEMBL document CHEMBL1961873, “Compounds: GSK PKIS; Assays: Nanosyn kinase panel” (2012).

Experiment [1] deals with Rho-associated protein kinase 1 (Homo sapiens) (UniProt Q13464). The settings on record: at 1 µM.
The target of experiment [2] is Rho-associated protein kinase 2 (Homo sapiens) (UniProt O75116). The settings on record: at 0.1 µM.
Experiment [3] shares this target. The settings on record: at 1 µM.
The target of experiment [4] is Ribosomal protein S6 kinase alpha-1 (Homo sapiens) (UniProt Q15418). Particulars: at 0.1 µM.
Experiment [5] has the same target. Particulars: at 1 µM.
The target of experiment [6] is Ribosomal protein S6 kinase alpha-3 (Homo sapiens) (UniProt P51812). The settings on record: at 0.1 µM.
Experiment [7] has the same target. Particulars: at 1 µM.
The target in experiment [8] is Ribosomal protein S6 kinase alpha-2 (Homo sapiens) (UniProt Q15349). The settings on record: at 0.1 µM.
For experiment [9] the target is unchanged. Particulars: at 1 µM.
The target of experiment [10] is Ribosomal protein S6 kinase alpha-6 (Homo sapiens) (UniProt Q9UK32). Particulars: at 0.1 µM.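 Also: reported value is the mean inhibition of RSK4, from the GSK PKIS kinase inhibitor screen.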

By inhibition is commonly meant the drop in the measured response relative to a control, in per cent.

Chain of Ribosomal protein S6 kinase alpha-2 (Homo sapiens) (Q15349 whole entry): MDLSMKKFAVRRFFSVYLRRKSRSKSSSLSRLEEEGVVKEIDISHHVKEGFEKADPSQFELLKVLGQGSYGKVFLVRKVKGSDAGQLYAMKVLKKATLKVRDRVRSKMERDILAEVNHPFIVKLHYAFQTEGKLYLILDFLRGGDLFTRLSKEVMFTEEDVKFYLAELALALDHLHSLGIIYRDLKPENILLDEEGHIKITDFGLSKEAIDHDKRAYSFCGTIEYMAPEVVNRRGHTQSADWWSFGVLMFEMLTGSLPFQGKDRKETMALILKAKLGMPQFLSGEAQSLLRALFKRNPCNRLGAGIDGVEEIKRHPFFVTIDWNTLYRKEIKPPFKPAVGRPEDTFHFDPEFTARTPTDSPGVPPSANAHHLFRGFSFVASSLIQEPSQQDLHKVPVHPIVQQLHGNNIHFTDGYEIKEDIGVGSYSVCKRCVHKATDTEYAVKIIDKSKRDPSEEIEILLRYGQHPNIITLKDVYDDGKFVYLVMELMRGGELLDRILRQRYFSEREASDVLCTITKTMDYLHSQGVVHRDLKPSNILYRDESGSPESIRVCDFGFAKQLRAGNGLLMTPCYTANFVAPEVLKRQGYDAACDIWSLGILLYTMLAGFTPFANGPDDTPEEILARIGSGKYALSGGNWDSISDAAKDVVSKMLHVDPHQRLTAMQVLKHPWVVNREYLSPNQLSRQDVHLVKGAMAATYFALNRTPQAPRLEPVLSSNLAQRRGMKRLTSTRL
Chain of Rho-associated protein kinase 1 (Homo sapiens) (Q13464 2-1354 limits assumed): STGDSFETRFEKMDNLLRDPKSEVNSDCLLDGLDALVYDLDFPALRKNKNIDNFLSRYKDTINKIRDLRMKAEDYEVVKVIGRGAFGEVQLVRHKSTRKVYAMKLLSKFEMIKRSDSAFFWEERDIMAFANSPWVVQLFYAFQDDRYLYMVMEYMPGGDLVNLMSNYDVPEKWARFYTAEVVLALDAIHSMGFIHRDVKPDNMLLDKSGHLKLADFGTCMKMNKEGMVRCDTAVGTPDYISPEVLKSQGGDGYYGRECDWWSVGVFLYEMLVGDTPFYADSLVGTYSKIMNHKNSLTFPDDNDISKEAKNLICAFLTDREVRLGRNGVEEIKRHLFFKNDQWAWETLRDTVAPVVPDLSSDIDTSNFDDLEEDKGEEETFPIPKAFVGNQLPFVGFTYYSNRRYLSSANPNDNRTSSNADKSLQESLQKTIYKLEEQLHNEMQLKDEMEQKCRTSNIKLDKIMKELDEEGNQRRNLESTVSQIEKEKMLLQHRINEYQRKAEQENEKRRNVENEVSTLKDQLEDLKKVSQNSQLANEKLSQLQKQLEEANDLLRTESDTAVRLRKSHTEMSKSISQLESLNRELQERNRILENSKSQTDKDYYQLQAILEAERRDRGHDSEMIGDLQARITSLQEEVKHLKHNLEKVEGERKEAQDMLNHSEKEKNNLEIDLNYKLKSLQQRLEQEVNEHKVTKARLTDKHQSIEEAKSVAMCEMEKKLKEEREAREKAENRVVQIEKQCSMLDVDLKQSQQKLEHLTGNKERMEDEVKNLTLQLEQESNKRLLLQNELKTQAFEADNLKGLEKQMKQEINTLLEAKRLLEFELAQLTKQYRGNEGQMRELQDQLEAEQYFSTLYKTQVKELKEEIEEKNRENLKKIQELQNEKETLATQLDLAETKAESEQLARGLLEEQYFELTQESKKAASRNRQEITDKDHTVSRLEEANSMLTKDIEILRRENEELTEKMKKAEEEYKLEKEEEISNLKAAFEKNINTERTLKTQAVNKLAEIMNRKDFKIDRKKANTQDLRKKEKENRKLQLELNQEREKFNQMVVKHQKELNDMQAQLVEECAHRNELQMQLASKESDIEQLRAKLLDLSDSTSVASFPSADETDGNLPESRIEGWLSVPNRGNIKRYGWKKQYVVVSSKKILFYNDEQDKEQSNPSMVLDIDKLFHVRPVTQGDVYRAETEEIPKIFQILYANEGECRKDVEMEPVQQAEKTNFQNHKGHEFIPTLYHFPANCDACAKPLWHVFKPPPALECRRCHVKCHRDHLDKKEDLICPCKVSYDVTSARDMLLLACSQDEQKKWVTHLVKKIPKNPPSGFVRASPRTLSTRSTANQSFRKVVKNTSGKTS
Chain of Ribosomal protein S6 kinase alpha-1 (Homo sapiens) (Q15418 whole entry): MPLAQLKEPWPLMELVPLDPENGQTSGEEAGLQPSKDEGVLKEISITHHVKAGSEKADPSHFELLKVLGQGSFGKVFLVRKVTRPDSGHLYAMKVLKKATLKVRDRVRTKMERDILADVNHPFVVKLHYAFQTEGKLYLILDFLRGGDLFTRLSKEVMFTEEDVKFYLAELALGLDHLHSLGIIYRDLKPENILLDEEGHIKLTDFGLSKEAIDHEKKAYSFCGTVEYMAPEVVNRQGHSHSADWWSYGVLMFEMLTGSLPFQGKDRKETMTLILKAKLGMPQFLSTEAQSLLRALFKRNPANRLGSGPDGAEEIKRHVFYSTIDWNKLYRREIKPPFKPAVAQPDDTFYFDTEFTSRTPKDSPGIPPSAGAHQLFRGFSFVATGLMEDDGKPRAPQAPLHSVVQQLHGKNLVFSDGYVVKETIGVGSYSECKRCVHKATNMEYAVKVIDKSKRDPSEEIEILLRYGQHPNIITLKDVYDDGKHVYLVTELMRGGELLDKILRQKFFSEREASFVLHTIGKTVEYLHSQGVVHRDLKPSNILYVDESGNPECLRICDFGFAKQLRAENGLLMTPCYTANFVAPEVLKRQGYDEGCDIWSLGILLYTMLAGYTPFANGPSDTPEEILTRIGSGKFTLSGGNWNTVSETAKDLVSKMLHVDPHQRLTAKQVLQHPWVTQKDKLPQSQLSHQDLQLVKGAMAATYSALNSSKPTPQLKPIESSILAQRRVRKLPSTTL
Chain of Ribosomal protein S6 kinase alpha-6 (Homo sapiens) (Q9UK32 whole entry): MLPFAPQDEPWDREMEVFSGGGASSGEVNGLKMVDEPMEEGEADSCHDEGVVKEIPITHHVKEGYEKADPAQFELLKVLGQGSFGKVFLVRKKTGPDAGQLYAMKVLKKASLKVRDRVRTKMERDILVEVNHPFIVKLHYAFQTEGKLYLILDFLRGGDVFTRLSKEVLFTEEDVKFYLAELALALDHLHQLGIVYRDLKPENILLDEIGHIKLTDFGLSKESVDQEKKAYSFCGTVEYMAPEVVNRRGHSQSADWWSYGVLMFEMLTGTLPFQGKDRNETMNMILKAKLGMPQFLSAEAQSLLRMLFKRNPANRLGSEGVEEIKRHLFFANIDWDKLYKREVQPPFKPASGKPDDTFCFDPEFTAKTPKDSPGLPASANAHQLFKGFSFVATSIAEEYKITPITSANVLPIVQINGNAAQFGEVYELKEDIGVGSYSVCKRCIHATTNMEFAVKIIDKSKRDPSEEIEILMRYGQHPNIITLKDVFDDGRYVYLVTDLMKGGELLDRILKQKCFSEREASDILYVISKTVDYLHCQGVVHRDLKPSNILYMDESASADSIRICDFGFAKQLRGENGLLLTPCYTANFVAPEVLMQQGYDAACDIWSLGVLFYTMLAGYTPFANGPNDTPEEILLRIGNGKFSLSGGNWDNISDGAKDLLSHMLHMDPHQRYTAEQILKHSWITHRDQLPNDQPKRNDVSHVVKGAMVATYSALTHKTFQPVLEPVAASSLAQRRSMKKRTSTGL
Chain of Rho-associated protein kinase 2 (Homo sapiens) (O75116 whole entry, looked up): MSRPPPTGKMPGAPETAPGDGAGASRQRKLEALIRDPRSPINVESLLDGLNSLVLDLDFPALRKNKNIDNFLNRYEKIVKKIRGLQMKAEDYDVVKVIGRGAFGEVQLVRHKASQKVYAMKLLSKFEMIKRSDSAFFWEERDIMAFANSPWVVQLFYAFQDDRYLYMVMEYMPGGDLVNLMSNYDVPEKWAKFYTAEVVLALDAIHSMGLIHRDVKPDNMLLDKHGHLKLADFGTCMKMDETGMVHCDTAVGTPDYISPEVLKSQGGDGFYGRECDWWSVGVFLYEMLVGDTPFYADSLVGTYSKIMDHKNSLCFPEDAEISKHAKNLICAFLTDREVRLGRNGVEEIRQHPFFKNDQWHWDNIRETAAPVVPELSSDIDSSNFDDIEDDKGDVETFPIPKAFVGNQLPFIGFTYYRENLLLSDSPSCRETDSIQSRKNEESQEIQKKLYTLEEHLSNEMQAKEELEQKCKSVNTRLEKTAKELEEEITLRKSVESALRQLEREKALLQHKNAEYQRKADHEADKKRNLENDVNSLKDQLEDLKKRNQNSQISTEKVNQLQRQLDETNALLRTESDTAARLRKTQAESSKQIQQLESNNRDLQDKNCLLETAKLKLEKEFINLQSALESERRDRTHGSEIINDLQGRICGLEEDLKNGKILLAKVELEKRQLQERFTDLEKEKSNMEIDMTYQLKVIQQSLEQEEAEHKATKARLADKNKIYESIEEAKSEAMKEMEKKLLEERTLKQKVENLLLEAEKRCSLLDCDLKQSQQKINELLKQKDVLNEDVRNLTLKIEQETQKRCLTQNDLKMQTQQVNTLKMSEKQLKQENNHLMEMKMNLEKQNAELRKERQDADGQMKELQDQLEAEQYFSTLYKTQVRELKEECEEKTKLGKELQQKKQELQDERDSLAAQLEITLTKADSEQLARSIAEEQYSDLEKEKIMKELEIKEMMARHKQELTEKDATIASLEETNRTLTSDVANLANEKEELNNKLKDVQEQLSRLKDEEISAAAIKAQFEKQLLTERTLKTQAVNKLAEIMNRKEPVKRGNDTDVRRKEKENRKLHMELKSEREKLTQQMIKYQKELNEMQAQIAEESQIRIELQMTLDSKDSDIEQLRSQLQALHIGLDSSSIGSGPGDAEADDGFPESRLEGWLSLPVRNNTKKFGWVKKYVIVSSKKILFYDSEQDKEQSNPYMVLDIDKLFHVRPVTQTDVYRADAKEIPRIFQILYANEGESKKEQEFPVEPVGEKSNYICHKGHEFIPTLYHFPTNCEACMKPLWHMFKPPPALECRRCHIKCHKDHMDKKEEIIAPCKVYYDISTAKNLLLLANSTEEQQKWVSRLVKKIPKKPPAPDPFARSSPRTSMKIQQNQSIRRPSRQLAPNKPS

In the case of `O=S(=O)(CCNCc1ccc(-c2ccc3ncnc(Nc4ccc(OCc5cccc(F)c5)c(Cl)c4)c3c2)o1)c1ccccc1`, the inhibition in [1] amounted to 3.67%; in experiment [2], 3.77%; in [3], 5.56%; in experiment [4] it was 2.26%; in [5], 4.3%; in [6] it was 0.92%. For the same molecule, the inhibition in experiment [7] turned out to be 0.8%; in experiment [8], 1.16%; in experiment [9], 2.98%; in experiment [10], 0.95%.

Consider `CCCN1CCC(c2ccc(Nc3nc(Nc4cc(F)ccc4C(N)=O)c4cc[nH]c4n3)c(OC)c2)CC1`, for which the inhibition was 64.6% in [1]; 19.9% in experiment [2]; 69.8% in experiment [3]; 37.4% in experiment [4]; 69.7% in experiment [5]; 26.5% in experiment [6]. In addition, the inhibition was found to be 66.8% in [7], 12% in [8], 53.5% in experiment [9] and 23.4% in [10].

Consider `Fc1ccc(-c2nn3ccccc3c2-c2ccncc2)cc1`, for which the inhibition in experiment [1] amounted to 4.95%; in experiment [2], 5.66%; in experiment [3] it was 3.03%; in [4] it was 1.48%; in experiment [5], 4.42%; in experiment [6], 1.87%. Moreover, the inhibition was found to be 3.24% in [7], 0.67% in experiment [8], 1.19% in experiment [9] and 1.1% in experiment [10].

Take `Nc1nc(-c2cccc(Cl)c2)c(-c2ccc3ncccc3n2)s1`: the inhibition in [1] was found to be 1.91%; in experiment [2] it was 4.39%; in experiment [3], 7.84%; in [4], 3.03%; in experiment [5], 9.16%; in experiment [6], 1.82%. The inhibition in experiment [7] was determined as 4.8%; in [8], 3.04%; in experiment [9], 2.74%; in [10] it was 1.97%.

`Fc1ccc(-c2cc(-c3c[nH]nc3-c3ccccn3)ccn2)cc1`: the inhibition in experiment [1] is 1.54%; in [2], 2.91%; in experiment [3] it was 7.8%; in experiment [4], 1.71%; in experiment [5], 5.2%; in experiment [6], 0.81%. The inhibition was 3.36% in experiment [7], 1.61% in experiment [8], 2.64% in [9] and -0.68% in experiment [10].

As to `CCNC(=O)O[C@H]1CN[C@H](C#Cc2cc3ncnc(Nc4ccc(OCc5cccc(F)c5)c(Cl)c4)c3s2)C1`, the inhibition in [1] was 1.95%; in experiment [2], 2.86%; in experiment [3] it was 0.32%; in [4], 1.32%; in experiment [5] it was 0.05%; in experiment [6], -0.04%. The inhibition is -1.01% in experiment [7], 1.63% in [8], 0.86% in [9] and 1.4% in experiment [10].

Take `CS(=O)(=O)CCNCc1coc(-c2ccc3ncnc(Nc4ccc(OCc5ccccc5)cc4)c3c2)c1`: the inhibition in [1] was found to be 1.33%; in experiment [2] it was 1.66%; in experiment [3], 1.35%; in experiment [4] it was 2.08%; in experiment [5], 2.82%; in experiment [6] it was 2.71%. Moreover, the inhibition in [7] came out at 3.03%; in experiment [8], 3.38%; in [9], 3.14%; in experiment [10] it was 2.43%.

As to `Nc1nc(-c2ccc(F)cc2)c(-c2ccc3ncccc3n2)s1`, the inhibition in [1] was 2.11%; in [2] it was 4.08%; in [3], 5.66%; in experiment [4] it was 3.54%; in [5], 7.04%; in [6] it was 1.7%. The inhibition turned out to be 3.18% in [7], 1.93% in experiment [8], 3.03% in experiment [9] and 1.18% in experiment [10].

Consider `c1cc(-c2cnn3nc(N4CCOCC4)ccc23)nc(NC2CC2)n1`, for which the inhibition was found to be 5.25% in experiment [1]; 2.62% in [2]; 10.7% in experiment [3]; 2.23% in experiment [4]; 8.38% in experiment [5]; 0.87% in experiment [6]. Moreover, the inhibition came out at 6.33% in experiment [7], 1.86% in experiment [8], 5.06% in experiment [9] and 0.29% in [10].

For the molecule `COc1ccc(-c2oc3ncnc(N)c3c2-c2ccc(NC(=O)Nc3cc(C(F)(F)F)ccc3F)cc2)cc1`, the inhibition in experiment [1] worked out at 11.5%; in experiment [2], 6.51%; in [3] it was 41.8%; in [4], 10.5%; in experiment [5] it was 61.3%; in [6], 4.28%. Moreover, the inhibition in experiment [7] was determined as 34.4%; in experiment [8], 1.67%; in experiment [9], 34.1%; in experiment [10] it was 0.74%.

Take `COc1cccc(-n2ncc3c(N/N=C/c4ccc(F)cc4)ncnc32)c1`: the inhibition is 1.49% in [1]; 4.65% in experiment [2]; 6.14% in [3]; 2.21% in experiment [4]; 4.62% in experiment [5]; 1.27% in experiment [6]. Also, the inhibition worked out at 2.74% in experiment [7], 0.94% in [8], 3.3% in experiment [9] and 1.4% in experiment [10].

Take `Fc1ccc(-c2nn3ncccc3c2-c2ccnc(Nc3ccc4c(c3)OCCO4)n2)cc1`: the inhibition worked out at 1.7% in experiment [1]; 1.49% in experiment [2]; 2.36% in [3]; 1.15% in experiment [4]; 4.94% in [5]; 0.37% in experiment [6]. For the same molecule, the inhibition in [7] was 1.36%; in experiment [8], 2.3%; in [9], 4.22%; in [10], 2.06%.

Turning to `CCN1CCC(CC(=O)Nc2n[nH]c3nnc(-c4cccc(F)c4F)cc23)CC1`, the inhibition in [1] was 0.43%; in experiment [2], 1.58%; in experiment [3], 0.93%; in experiment [4], 1.35%; in [5], 2.11%; in [6], 3.2%. For the same molecule, the inhibition in experiment [7] came to 3.53%; in experiment [8], 1.12%; in [9] it was 1.83%; in experiment [10], 1.84%.

For `CCn1c(-c2nonc2N)nc2c(C#CC(C)(C)O)nc(OC[C@H](N)c3ccccc3)cc21`, the inhibition is 24.7% in experiment [1]; 9.12% in experiment [2]; 51.3% in [3]; 3.36% in experiment [4]; 12.8% in experiment [5]; 1.74% in experiment [6]. Also, the inhibition was found to be 14.5% in experiment [7], 3.19% in experiment [8], 10.7% in experiment [9] and 1.53% in experiment [10].

Take `COc1cccc(-c2c[nH]c3c(N/N=C/c4ccncc4)ncnc23)c1`: the inhibition in [1] was 7.68%; in experiment [2], 3.52%; in experiment [3] it was 11.7%; in experiment [4], 2.76%; in experiment [5] it was 7.19%; in [6], 1.21%. Moreover, the inhibition in experiment [7] stood at 7.47%; in [8], 2.28%; in experiment [9], 11.7%; in experiment [10] it was 1.63%.

Take `COc1ccc(CNC(=O)c2ccc(-c3cc(-c4nnc(C)o4)ccc3C)cc2)cc1`: the inhibition came to 2.35% in experiment [1]; 4.11% in experiment [2]; 9.48% in experiment [3]; 3.72% in experiment [4]; 8.08% in [5]; 2.12% in experiment [6]. In addition, the inhibition worked out at 5.75% in experiment [7], 0.39% in experiment [8], 0.4% in experiment [9] and 0.98% in experiment [10].

For the molecule `CCN(CC)S(=O)(=O)c1ccc(OC)c(Nc2ncc(-c3ccccc3)o2)c1`, the inhibition in experiment [1] came to 2.02%; in experiment [2] it was 1.64%; in experiment [3] it was 2.3%; in [4] it was 0.82%; in experiment [5], 5.22%; in experiment [6] it was 0.74%. Also, the inhibition in [7] was -0.03%; in [8], 0.64%; in experiment [9] it was 1.51%; in experiment [10], 1.64%.
